The values below come from ChEMBL document CHEMBL3988442, “University of Dundee, Small-Polar-MMV Screening Library” (2021).

“And” between values parts separate entries of the source, which are not always exact repeats. Equal values may be shown once. For some assays here: Results with a measured potency or affinity are listed apart.

Common to all, as to parameters: scale not given: direction of the effect not stated beside the values
Experiment [1] addresses Protein translocase subunit SecA (Escherichia coli (strain K12)) (UniProt P10408). Briefly: Assay to Identify E. coli SecA ATPase Inhibitors. It is filed as functional. Particulars: 30 µM.
Experiment [2] deals with T1, Ubiquitin-activating enzyme e1, putative (Leishmania donovani (strain BPK282A1)) (UniProt E9BSI1).
T1 sequence (whole entry): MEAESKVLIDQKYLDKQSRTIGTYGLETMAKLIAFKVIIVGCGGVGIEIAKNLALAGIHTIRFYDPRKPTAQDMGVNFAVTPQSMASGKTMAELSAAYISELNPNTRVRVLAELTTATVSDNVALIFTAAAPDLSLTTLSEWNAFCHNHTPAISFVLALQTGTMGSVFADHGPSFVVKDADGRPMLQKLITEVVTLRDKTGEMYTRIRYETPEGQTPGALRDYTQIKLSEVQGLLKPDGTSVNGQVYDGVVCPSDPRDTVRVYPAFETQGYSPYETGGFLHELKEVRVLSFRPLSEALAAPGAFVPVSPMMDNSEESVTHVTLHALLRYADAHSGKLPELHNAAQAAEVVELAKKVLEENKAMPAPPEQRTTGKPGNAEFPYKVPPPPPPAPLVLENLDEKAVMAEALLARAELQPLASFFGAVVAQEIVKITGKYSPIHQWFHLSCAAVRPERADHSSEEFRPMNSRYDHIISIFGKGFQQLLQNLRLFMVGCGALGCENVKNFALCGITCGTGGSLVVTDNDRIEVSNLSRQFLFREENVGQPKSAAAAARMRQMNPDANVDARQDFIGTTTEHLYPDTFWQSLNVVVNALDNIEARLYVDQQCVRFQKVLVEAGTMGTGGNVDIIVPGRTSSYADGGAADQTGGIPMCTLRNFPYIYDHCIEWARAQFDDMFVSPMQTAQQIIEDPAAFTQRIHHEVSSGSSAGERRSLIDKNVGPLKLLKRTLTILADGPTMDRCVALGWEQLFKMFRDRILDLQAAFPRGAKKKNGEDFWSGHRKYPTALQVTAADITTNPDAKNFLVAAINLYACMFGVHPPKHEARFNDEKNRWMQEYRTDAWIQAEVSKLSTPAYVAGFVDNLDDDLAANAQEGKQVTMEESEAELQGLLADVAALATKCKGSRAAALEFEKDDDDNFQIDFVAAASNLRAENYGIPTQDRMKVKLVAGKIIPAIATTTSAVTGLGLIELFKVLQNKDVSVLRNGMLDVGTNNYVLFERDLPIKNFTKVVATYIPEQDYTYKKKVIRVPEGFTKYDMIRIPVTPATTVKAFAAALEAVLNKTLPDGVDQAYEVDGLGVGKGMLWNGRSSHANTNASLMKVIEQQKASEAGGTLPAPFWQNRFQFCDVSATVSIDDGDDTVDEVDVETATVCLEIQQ
Briefly: Leishmania donovani Ubiquitin Activating Enzyme (LdE1). The class given is functional. The conditions noted are these: 30 µM.

The target of experiment [3] is AMP-activated protein kinase, AMPK (Homo sapiens) (UniProt P54646+O43741+P54619+Q9UGJ0+Q9Y478+Q13131+Q9UGI9). The experiment is described as follows: AMP-dependent Kinase enzyme assay. An in vitro enzyme assay that detects ADP turnover that is directly proportional to AMPK activity. This uses naive AMPK that is activated during the assay with MK-8722. It is filed as functional. Particulars: 30 µM.

In experiment [4] the target is Sialic acid-binding Ig-like lectin 9 (Homo sapiens) (UniProt Q9Y336). The experiment is described as follows: Hs-Siglec9 ALPHAscreen SOP 20170721. Particulars: 10 µM. On the technique in general: Bead proximity is the source of the signal in Alpha formats.
Chain of Sialic acid-binding Ig-like lectin 9 (Homo sapiens) (Q9Y336 whole entry): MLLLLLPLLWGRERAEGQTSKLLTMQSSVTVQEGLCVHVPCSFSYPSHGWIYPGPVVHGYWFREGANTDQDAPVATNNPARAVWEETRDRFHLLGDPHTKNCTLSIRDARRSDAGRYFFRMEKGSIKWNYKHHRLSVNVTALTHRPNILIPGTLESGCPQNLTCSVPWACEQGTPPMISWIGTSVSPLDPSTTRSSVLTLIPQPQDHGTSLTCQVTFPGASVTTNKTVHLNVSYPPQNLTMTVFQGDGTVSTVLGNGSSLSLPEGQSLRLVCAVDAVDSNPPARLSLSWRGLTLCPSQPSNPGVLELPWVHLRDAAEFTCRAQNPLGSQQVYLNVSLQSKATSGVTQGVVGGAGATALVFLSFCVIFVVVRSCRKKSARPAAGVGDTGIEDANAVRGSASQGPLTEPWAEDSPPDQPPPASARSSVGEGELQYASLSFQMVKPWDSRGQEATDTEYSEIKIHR
For a further experiment, the system named is Trypanosoma cruzi. Briefly: Trypanosoma cruzi phosphomannomutase and mannose-1-phosphate guanylyltransferase assay. It is filed as functional. Particulars: 10 µM.
Experiment [5] addresses T2, Arginase-2, mitochondrial (Homo sapiens) (UniProt P78540).
T2 sequence (whole entry): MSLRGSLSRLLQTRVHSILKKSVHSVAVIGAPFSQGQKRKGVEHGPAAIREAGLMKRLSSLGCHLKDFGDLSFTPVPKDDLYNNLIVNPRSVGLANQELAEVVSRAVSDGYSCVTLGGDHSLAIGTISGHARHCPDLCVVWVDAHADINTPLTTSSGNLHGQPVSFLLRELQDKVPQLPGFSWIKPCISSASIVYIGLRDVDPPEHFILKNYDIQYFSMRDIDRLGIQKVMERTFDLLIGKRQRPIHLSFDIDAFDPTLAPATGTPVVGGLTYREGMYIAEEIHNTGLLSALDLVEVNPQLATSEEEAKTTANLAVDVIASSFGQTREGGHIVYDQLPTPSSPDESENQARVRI
Briefly: in vitro enzyme assay to detect the production of urea directly proportional to the activity of Arginase II. Note: in the data most compounds retested in dose-response had high values. Particulars: 33.3 µM. The class given is functional.

The target in experiment [6] is T3, Proteasome subunit beta (Trypanosoma cruzi) (UniProt O96673).
T3 sequence (whole entry): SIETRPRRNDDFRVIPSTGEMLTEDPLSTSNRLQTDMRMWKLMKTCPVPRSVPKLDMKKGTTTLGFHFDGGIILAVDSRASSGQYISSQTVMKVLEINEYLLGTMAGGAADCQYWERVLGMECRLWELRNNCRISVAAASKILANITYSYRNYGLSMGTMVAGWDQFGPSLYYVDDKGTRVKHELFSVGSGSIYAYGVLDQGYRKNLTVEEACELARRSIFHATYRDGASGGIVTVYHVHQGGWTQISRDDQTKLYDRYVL
Briefly: Trypanosoma cruzi proteasome chymotrypsin-like activity (TcProtChymo) assay. Note: in the data most compounds retested in dose-response had high values. Particulars: 9.37 µM. The class given is functional.

The species named for a further experiment is Homo sapiens. Briefly: To identify inhibition of the IFN signalling (Jak-Stat) pathway via expression of an eGFP reporter gene under the control of an IFN-stimulated response element (ISRE) containing MxA promoter. The conditions noted are these: 30 µM. The class given is functional. On the technique in general: In a reporter assay the amount or activity of a reporter protein is the signal.

The target in experiment [7] is T4, Tyrosyl-tRNA synthetase, putative (Trypanosoma cruzi (strain CL Brener)) (UniProt Q4DSP6).
T4 sequence (whole entry): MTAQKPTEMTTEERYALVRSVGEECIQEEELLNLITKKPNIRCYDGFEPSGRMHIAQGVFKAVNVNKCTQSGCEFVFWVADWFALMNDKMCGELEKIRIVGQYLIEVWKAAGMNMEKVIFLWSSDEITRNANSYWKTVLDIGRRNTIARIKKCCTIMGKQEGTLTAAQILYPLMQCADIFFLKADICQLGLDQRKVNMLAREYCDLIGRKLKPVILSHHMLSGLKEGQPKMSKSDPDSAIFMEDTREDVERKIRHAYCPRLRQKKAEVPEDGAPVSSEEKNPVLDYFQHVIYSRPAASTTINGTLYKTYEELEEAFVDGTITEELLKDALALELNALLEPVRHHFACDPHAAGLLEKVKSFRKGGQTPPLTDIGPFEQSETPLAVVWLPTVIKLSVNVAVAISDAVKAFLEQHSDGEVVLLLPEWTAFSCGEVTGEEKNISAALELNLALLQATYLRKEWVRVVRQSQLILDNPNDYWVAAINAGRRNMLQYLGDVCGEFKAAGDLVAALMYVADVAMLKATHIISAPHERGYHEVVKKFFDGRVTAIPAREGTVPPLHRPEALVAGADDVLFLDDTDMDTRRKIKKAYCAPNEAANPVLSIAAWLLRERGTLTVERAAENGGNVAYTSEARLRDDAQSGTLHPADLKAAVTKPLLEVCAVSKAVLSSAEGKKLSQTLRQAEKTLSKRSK
Briefly: Trypanosoma cruzi tyrosyl tRNA synthetase (TcYRS) _High Tyrosine SOP. Note: in the data most compounds retested in dose-response had high values. It is filed as functional. Particulars: 30 µM.

Experiment [8] addresses T4, Tyrosyl-tRNA synthetase, putative (Trypanosoma cruzi (strain CL Brener)). The experiment is described as follows: Trypanosoma cruzi tyrosyl tRNA synthetase (TcYRS) SOP. The class given is functional. Particulars: 30 µM.
Experiment [9] deals with Chromo domain-containing protein 1 (Saccharomyces cerevisiae (strain ATCC 204508 / S288c) (Baker's yeast)) (UniProt P32657). Briefly: ScCHD-1 Enzyme Inhibition Assay. Note: in the data most compounds retested in dose-response had high values. It is filed as functional. Particulars: 30 µM.
Chain of Chromo domain-containing protein 1 (Saccharomyces cerevisiae (strain ATCC 204508 / S288c) (Baker's yeast)) (P32657 whole entry, the tested form may be a part): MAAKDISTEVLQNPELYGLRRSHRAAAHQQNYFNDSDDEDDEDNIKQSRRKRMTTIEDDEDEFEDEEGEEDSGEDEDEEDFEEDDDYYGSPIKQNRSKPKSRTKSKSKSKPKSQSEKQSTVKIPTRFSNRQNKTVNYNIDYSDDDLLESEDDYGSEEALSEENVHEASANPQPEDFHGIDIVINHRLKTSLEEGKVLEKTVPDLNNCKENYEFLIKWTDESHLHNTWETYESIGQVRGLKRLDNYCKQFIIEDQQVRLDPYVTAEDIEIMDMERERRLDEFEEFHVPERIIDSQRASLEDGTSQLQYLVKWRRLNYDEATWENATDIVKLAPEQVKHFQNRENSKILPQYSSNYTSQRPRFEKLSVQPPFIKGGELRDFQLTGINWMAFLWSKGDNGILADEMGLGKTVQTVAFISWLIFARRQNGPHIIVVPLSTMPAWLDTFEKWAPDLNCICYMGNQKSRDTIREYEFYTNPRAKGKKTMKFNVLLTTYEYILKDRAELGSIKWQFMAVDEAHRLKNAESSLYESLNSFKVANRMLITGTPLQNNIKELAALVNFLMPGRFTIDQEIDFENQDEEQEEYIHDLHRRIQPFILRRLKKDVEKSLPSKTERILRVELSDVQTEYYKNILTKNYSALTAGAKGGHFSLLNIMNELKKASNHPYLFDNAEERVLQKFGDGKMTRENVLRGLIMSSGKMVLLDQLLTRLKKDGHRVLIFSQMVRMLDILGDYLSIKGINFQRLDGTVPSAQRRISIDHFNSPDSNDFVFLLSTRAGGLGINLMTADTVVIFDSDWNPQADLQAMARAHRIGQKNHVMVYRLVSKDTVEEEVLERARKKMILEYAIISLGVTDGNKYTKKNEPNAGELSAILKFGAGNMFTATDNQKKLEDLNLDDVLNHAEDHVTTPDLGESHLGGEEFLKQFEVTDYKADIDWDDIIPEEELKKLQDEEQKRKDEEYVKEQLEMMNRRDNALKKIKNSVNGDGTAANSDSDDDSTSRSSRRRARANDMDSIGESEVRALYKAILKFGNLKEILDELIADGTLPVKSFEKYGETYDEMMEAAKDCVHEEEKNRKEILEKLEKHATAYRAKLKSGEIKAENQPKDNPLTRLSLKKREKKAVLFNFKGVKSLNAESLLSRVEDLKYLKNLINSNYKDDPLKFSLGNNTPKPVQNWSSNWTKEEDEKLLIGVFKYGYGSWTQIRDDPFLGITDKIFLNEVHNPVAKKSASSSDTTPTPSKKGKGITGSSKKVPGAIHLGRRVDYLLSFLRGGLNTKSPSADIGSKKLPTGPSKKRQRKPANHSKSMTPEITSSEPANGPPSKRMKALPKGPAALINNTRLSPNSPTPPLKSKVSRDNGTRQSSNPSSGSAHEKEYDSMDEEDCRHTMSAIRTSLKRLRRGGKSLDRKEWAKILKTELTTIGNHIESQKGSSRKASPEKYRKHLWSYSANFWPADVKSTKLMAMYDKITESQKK
The test system of the next experiment is N/A. The experiment is described as follows: Trypanosoma cruzi proteasome luciferase counter-screen. It is filed as functional. Particulars: 9.37 µM. In general terms: A counterscreen serves to expose hits that act by an unwanted route or on another target.

Chain of Protein translocase subunit SecA (Escherichia coli (strain K12)) (P10408 whole entry): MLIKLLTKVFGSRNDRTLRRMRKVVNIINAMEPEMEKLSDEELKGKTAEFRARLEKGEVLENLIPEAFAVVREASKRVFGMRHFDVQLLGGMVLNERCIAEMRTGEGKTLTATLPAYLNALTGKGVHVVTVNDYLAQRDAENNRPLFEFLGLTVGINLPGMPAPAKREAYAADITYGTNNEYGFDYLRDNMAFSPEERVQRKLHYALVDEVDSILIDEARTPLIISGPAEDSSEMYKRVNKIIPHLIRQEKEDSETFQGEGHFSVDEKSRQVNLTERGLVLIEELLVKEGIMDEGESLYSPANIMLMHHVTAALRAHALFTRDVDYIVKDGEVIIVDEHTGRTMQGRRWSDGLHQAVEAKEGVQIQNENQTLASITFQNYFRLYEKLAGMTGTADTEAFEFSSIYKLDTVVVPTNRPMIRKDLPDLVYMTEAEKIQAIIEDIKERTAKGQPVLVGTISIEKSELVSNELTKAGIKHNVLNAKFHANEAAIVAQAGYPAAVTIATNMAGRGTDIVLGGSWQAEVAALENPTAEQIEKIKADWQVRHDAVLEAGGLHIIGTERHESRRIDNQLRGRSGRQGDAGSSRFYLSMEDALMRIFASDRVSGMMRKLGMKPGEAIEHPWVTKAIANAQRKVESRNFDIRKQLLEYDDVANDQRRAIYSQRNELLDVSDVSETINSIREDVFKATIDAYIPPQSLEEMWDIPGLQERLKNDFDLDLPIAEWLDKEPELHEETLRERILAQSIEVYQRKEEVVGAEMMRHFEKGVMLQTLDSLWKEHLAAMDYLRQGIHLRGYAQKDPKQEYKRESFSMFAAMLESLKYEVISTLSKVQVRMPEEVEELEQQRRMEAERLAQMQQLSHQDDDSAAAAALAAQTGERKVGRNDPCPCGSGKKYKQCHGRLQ

In the case of `Cc1ccc(Cc2cnc(NC(=O)C3CNC(=O)N3)s2)cc1F` (configuration not stated), the Percent Effect is -2.83% in experiment [1]; 8.86% in experiment [2]; 4.79% in [3]; 5.91% in experiment [4]; 0.308% in the experiment on Trypanosoma cruzi; 1.5% in [5]. For the same molecule, the Percent Effect in experiment [6] was 16.6%; in the experiment listed under Homo sapiens it was -4.36%; in experiment [7] it was -3.12%; in experiment [8] it was 17.7%; in experiment [9] it was -8.88%.

As to `Cc1cc(S(=O)(=O)Nc2cccc(-n3cccc3)c2)sc1C(=O)O`, the Percent Effect in [1] is 1.39%; in experiment [2] it was 0%; in experiment [3], 12.1%; in [4], 7.4%; in the experiment on Trypanosoma cruzi, 4.99%; in experiment [5], -0.248%. Further, the Percent Effect in experiment [6] was 36.5% and 37.6% and 37.3%; in the experiment on N/A it was 19.1% and 16.4%; in the experiment filed under Homo sapiens it was -6.8%; in experiment [7], -43%; in [8], -38.3%; in [9], 32.5%.

`c1ncc(Nc2nccc(C3CCCCN3CC3CCCCC3)n2)cn1` (configuration not stated): the Percent Effect in experiment [1] is -4.71%; in experiment [2], 13.3%; in experiment [3], 10.8%; in experiment [4], -4.81%; in the experiment on Trypanosoma cruzi, -0.591%; in experiment [5], 3.5%. Further, the Percent Effect is 10.5% in [6]; 21.9% in the experiment filed under Homo sapiens; 2.13% in experiment [7]; 11.5% in experiment [8]; -6.48% in [9].

Consider `CC(C)CC1SCC(=O)Nc2c1cnn2-c1ccc(F)cc1` (configuration not stated), for which the Percent Effect in [1] is -4.89%; in experiment [2] it was 6.67%; in experiment [3], 1.34%; in experiment [4], 3.64%; in the experiment with Trypanosoma cruzi, 4.91%; in experiment [5], -3.35%. Besides, the Percent Effect in experiment [6] was 2.03%; in the experiment filed under Homo sapiens, 1.9%; in experiment [7], 6.35%; in [8], 7.69%; in [9], -4.25%.

For `CC(NC(=O)NCCCn1cncn1)c1ccc2c(c1)OCCO2` (configuration not stated), the Percent Effect was -1.3% in [1]; 18.9% in [2]; -2.43% in experiment [3]; 0.133% in experiment [4]; -3.81% in the experiment with Trypanosoma cruzi; -1.66% in [5]. The Percent Effect was 14.2% in experiment [6]; 6.17% in the experiment listed under Homo sapiens; 2.97% in experiment [7]; 15.8% in [8]; -2.48% in [9].

Take `O=C(CO)N1CCC(c2cncc(-c3cccc(Cl)c3)n2)CC1`: the Percent Effect in experiment [1] was -2.26%; in experiment [2], -2.67%; in experiment [3], 27.8%; in experiment [4], -7.86%; in the experiment with Trypanosoma cruzi, 8.27%; in experiment [5], 138%. Besides, the Percent Effect was 15.9% in experiment [6]; 6.85% in the experiment filed under Homo sapiens; 11.7% in experiment [7]; 16.7% in [8]; -5.15% in experiment [9].

Consider `Cc1ccsc1C(=O)N1CC(C(=O)NCC2CC2)C2(CCOCC2)C1` (configuration not stated), for which the Percent Effect is -6.49% in experiment [1]; 7.79% in [2]; 87.3% in experiment [3]; -3.49% in experiment [4]; -9.57% with Trypanosoma cruzi; 1.94% in [5]. The Percent Effect was 8.36% in [6]; 27.5% in the experiment listed under Homo sapiens; 0% in experiment [7]; -3.85% in experiment [8]; -7.68% in experiment [9].

As to `COc1cc(CNC(=O)NCCCF)cc(Br)c1OC`, the Percent Effect in experiment [1] was -5.95%; in experiment [2] it was -2.67%; in experiment [3] it was 3.23%; in experiment [4], -1.26%; in the experiment on Trypanosoma cruzi it was -2.24%; in experiment [5], 0%. Moreover, the Percent Effect was -0.174% in [6]; 25.5% in the experiment listed under Homo sapiens; 1.64% in [7]; 1.24% in experiment [8]; 1.39% in [9].

Consider `Cc1cc(C)n(CC2CN(Cc3nc(-c4ccoc4)no3)CCO2)n1` (configuration not stated), for which the Percent Effect is -0.455% in [1]; 16.2% in [2]; -10.1% in [3]; 0.775% in experiment [4]; 6.51% with Trypanosoma cruzi; -2.81% in experiment [5]. In addition, the Percent Effect in experiment [6] was 5.22%; in the experiment filed under Homo sapiens, 7.72%; in [7], 3.45%; in experiment [8], 18.5%; in experiment [9], -11.6%.

`COCc1cc(NCCc2ccc(F)cc2)n2nccc2n1`: the Percent Effect was -5.32% in experiment [1]; 0% in experiment [2]; 14.1% in experiment [3]; -6.47% in [4]; -0.196% in the experiment on Trypanosoma cruzi; -2.27% in experiment [5]. Further, the Percent Effect is -0.887% in experiment [6]; -6.7% in the experiment listed under Homo sapiens; 1.07% in experiment [7]; 5% in [8]; -5.83% in experiment [9].

In the case of `COCCN1CCN(CCS(=O)(=O)C(F)(F)F)CC1C` (configuration not stated), the Percent Effect in [1] is -3.49%; in experiment [2] it was 8.11%; in experiment [3] it was -8.33%; in experiment [4], 4.35%; in the experiment on Trypanosoma cruzi, -3.62%; in experiment [5], -4.25%. Moreover, the Percent Effect in experiment [6] stood at 0.179%; in the experiment listed under Homo sapiens, 25.8%; in experiment [7] it was 2.97%; in [8] it was 11%; in experiment [9], 9.67%.
